Source: PubChem (National Center for Advancing Translational Sciences (NCATS))
The list is not random: actives were taken first. Their share in the collection is about 19%.
VP16 counter = counter-screen for ROR gamma inhibitors: Gal4-VP16 reporter; Potency, µM (doses to about 53.6 µM), inactives show top-dose activity, negative = inhibition, actives largely listed as inhibitors; hit rate 3.5% among 310,000; Drosophila S2 Gal4-VP16 UAS-luciferase, luminescence, 20 h;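 also: Gal4-VP16 expression switched on by copper sulfate through the metallothionein promoter; nearly all actives have a fitted effect of over 50% in size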
RORg inh = blocks mouse ROR gamma transcriptional activity. P51450. Drosophila S2 Gal4-RORgamma UAS-luciferase reporter, 20 h. Potency, µM (series often up to 53.6 µM), without a hit: at the top dose activity change, negative = inhibition, hits mostly inhibitors. hit rate 5.4% among 310,000. AID 2551; also: nearly all actives have a fitted effect of over 60% in size
Target sequence (P51450 whole entry, looked up, the tested form may be a part): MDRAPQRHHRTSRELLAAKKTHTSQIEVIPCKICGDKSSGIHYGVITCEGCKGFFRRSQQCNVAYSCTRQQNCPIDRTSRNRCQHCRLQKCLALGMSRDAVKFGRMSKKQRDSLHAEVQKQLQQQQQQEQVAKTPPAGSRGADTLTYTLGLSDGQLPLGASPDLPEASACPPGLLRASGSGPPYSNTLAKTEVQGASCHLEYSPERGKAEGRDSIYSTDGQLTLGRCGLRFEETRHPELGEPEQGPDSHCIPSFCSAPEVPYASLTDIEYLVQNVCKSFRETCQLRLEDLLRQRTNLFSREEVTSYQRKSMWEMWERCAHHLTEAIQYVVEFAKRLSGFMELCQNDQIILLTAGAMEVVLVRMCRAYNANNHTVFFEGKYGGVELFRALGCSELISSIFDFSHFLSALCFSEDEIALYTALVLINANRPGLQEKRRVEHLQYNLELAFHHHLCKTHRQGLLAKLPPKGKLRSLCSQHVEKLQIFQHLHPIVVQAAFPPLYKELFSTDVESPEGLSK
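Stably transfected Drosophila Schneider cells are the test system, with ROR gamma fused to Gal4 and luciferase under UAS control; luminescence is read after 20 hr of 700 uM copper sulfate induction at ambient temperature.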
TDP1 block = blocks human tyrosyl-DNA phosphodiesterase 1; recombinant TDP1, AlphaScreen DNA substrate cleavage; Potency, µM (highest dose often 130 µM), without a hit: at the highest dose activity change, negative = inhibition, actives largely listed as inhibitors; hit rate 0.28% among 350,000; also: nearly all actives have a fitted effect of over 40% in size
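Here, a 5' biotin and 3' phosphotyrosine-FITC DNA oligonucleotide reports Tdp1 activity: intact substrate bridges AlphaScreen beads, while cleavage leaves a 3' phosphate and drops signal. All incubations at room temperature.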
TDP1 cell CPT = growth inhibition of DT40 Tdp1-/-;hTDP1 cells with camptothecin (screen for TDP1 inhibitors); chicken DT40 Tdp1-/-;hTDP1 cells + 20 nM CPT, ATP luminescence, 48 h; Potency, µM (doses to about 46.2 µM), inactives show at the top dose activity change, negative = growth inhibition, actives largely listed as inhibitors; hit rate 12% among 420,000; AID 686979; also: nearly all actives have a fitted effect of over 55% in size
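Chicken DT40 Tdp1-/- cells complemented with human TDP1, 400 cells/well, exposed to compounds plus 20 nM camptothecin for at least 48 h at 37 C; viability read as ATP content by CellTiter-Glo luminescence.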
DT40 TDP1 no CPT = qHTS for Inhibitors of human tyrosyl-DNA phosphodiesterase 1 (TDP1): qHTS in cells in absence of CPT. hit rate 15% among 420,000. DT40 Tdp1-/- hTDP1 cells, no CPT, ATP luminescence, 48 h. Potency, µM (top dose mostly 46.2 µM), inactives show top-dose activity change, negative = growth inhibition, most hits filed as inhibitors; also: nearly all actives have a fitted effect of over 55% in size
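Seeded 400 DT40-hTDP1 cells/well (vehicle DMSO, no 20 nM CPT); pinned compounds; ≥48 hr at 37 °C; CellTiter-Glo luminescence as viability measure.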
An asterisk follows results filed as active; ? = inconclusive; . = no result given; [ ] = another dose, or the depositor's remark. Calls follow the shape of the dose curve; as a rule, active = well fitted curve in the direction sought with a large enough effect; inconclusive = small, poorly fitted or top-dose-only effect, or another doubt; inactive = no such curve, though single readings can be large; an effect the other way counts as inactive or inconclusive. % is scaled to controls: 0 for no effect and ±100 for the full control effect; potency is read from the fitted curve at half-maximal effect.

SMILES	VP16 counter	RORg inh	TDP1 block	TDP1 cell CPT	DT40 TDP1 no CPT
CCOc1nc2cnccc2n(CC(=O)Nc2ccccc2F)c1=O	1%	15%	5%	8%	1%
Cc1c(C(=O)N2CCCCC2)c(S(=O)(=O)N2CCN(c3ccc(Cl)cc3)CC2)c(C)n1C	-11%	40%	8%	?	?
CC1=NN(C(=O)COc2ccccc2)C(O)(c2ccccc2)C1 (stereo not given)	10µM*	6.3µM*	3%	5.8µM*	?
COc1cccc(C(=O)Nc2nc(-c3ccc(S(=O)(=O)N4CCOCC4)cc3)cs2)c1	.	-27%[0.365 µM]	6%	21µM*	12µM*
COc1ccc(C)cc1NC(=O)N1CCN(c2nnc(C)c3c(C)n(-c4ccccc4)nc23)CC1	.	.	3%	-2%	-17%
Cc1cc(O)c2c(c1)C(=O)[C@@]13Oc4c5c(c(O)c6c(O)cc(C)cc46)C(=O)C[C@H](O)[C@H]5[C@@H]1[C@@H](O)CC(=O)C3=C2O	.	.	.	15µM*	?
CCOc1ccccc1OC(=O)c1ccco1	1%	-19%	-5%	-3%	2%
Cc1ccc(-c2cccc(C3CC=CC4C3C(=O)N(Cc3ccccc3)C4c3cc(C)ccc3F)c2)cc1 (stereo not given)	-1%	?	7%	16µM*	15µM*
Cc1ccc(NC(=O)C(C)N2CCCc3ccccc32)cc1S(=O)(=O)N1CCOCC1 (stereo not given)	.	.	.	-88%	6.5µM*
COc1ccc(-c2cnc(-c3cccnc3)o2)cc1	-4%	?	6%	-7%[9.04 µM]	-8%[9.04 µM]
Cc1[nH]c2ccccc2c1NC(=O)CN1CCN(c2cccc(C(F)(F)F)c2)CC1	-7%	?	5%	?	?
CC1CCN(C(=O)c2ccc(NS(C)(=O)=O)cc2)CC1	7%	-1%	-4%	-14%	3%
O=C(NNC(=O)c1ccccc1F)c1ccc(S(=O)(=O)N2CCCC2)cc1	.	.	-3%	32%	3%
CCS(=O)(=O)N1Cc2cc(C(=O)NCC3CC3)nc(-c3cccc(-c4cccnc4)c3)c2[C@@H]1CCO	.	.	.	?	26µM*
CC(C)OCCCNC(=O)c1ccc2c(c1)S(=O)(=O)c1ccccc1C2=O	-1%	-16%	2%	-8%	?
CCCCN(CC)CCCNC(=O)Cn1ncc2c3ccccc3n(Cc3ccccc3F)c2c1=O	.	.	3%	13µM*	12µM*
COc1cc(NC(=O)c2ccccc2OCc2ccccc2)cc(OC)c1OC	0%	-15%	.	?	16µM*
COc1ccc(C(=O)N2CCN(C3CCC(c4ccccc4)CC3)CC2)cc1OC (stereo not given)	-7%	1%	-7%	21µM*	15µM*
O=C(Nc1ccc(Br)cc1)c1ccc(Br)c(S(=O)(=O)N2CCCCC2)c1	.	.	12%	?	18µM*
CC(C)c1ccc2c(c1)[C@H]1OCC[C@H]1[C@@H](c1cccs1)N2	?	?	8%	16µM*	10µM*
Cn1c(Oc2ccccc2NCc2cc(Br)ccc2O)cc(=O)n(C)c1=O	?	?	5%	18µM*	23µM*
Cc1cc(CN2CCCC(C(=O)Nc3cccc(-n4cccn4)c3)C2)cc(C)c1O (stereo not given)	-1%	-14%	2%	16µM*	?
CC(C)Cn1c(Cc2ccccc2)n[nH]c1=S	0%	4.5µM*	-5%	-14%	5%
CC(C)CC(=O)N/C(N)=N/c1nc2ccccc2o1	-3%	10µM*	4%	?	29µM*
Cc1c(C(=O)N2CCc3ccccc3C2)sc2nc(-c3ccccc3)cn12	.	27%[0.365 µM]	1%	?	21µM*
SMILES	VP16 counter	RORg inh	TDP1 block	TDP1 cell CPT	DT40 TDP1 no CPT
COc1cc(CNCCCN2CCOCC2)cc(Br)c1OCc1ccc(Cl)cc1	-27%	-9%	-10%	3.7µM*	3.7µM*
COc1ccc2nc3c(cc2c1)c(NC(=O)C1CCCO1)nn3CC(C)C (stereo not given)	8%	25%	-1%	-13%	?
CCCCC=O	13%	-13%	3%	.	.
COc1ccccc1N1CCN(c2ncnc3c2oc2ccccc23)CC1	12%	27%	7%	3.7µM*	5.2µM*
CCN1C(=O)[C@H]2[C@@H](c3ccc(C)cc3)N[C@]3(CCCN(Cc4ccc(C(F)(F)F)cc4)C3=O)[C@H]2C1=O	.	.	.	13µM*	10µM*
Cc1cc(OCCCCN2C(=O)NC(C)(C)C2=O)cc(C)c1Cl	11%	-9%	-2%	?	-23%
COc1cccc(CN2CCN(CCCc3ccccc3)C(CCO)C2)c1OC (stereo not given)	8%	-15%	.	16%	-23%
O=C(NCCc1ccc(Cl)cc1)c1cccn1-c1nnc(N2CCCCC2)s1	.	.	3%	?	23µM*
CC(=O)Nc1ccc(NC(=O)c2cc([N+](=O)[O-])cc([N+](=O)[O-])c2)cc1	-5%	-22%	4%	?	-29%
O=C(Nc1ccc(N2CCN(C(=O)c3cccs3)CC2)cc1)c1cccnc1	1%	1%	3%	?	?
CS(=O)(=O)N(CC(=O)Nc1ccc(C(N)=O)cc1)C1CCCCC1	-9%	-6%	-2%	-6%	-23%
CCN(C(=O)c1cn(C)c(=O)c2cc(OC)c(OC)cc12)c1cc(C)ccc1C	-1%	19%	7%	13%	?
Cc1ccc(C(=O)C2CCN(CC(=O)Nc3nc(C)cs3)CC2)cc1	-12%	-3%	3%	21µM*	16µM*
COc1ccc(N(CC(=O)O)S(=O)(=O)c2c(C)n[nH]c2C)cc1	-7%	-3%	4%	-5%	-1%
CC(C)Nc1nc(Nc2ccccc2Cl)c2sccc2n1	.	.	.	23µM*	23µM*
Cc1ccc(Oc2nc3ccccn3c(=O)c2/C=C(\C#N)C(=O)Nc2c(C)n(C)n(-c3ccccc3)c2=O)c(C)c1	-4%	-11%	1%	?	13µM*
COc1ccc(-c2noc(CSc3nnc(Cc4ccccc4)n3-c3cccc(C)c3)n2)cc1OC	-4%	-1%	1%	16µM*	21µM*
CSC1=C(C#N)C(c2ccccc2Cl)C2=C(CCCC2=O)N1 (stereo not given)	0%	7%	-2%	.	.
CC(C)c1ccc2[nH]c(O)c(N=NC(=S)NCCc3ccccc3)c2c1	2.2µM*	2µM*	0%	18µM*	8.2µM*
Cc1cc(C)c2cc(CN(Cc3ccco3)C(=O)NCc3ccccc3)c(=O)[nH]c2c1	?	-19%	-3%	9%	-10%
COc1ccc(NC2CCCN(C(=O)c3cccnc3)C2)cc1 (stereo not given)	-11%	-1%	2%	2%	-25%
O=S(=O)(c1ccc(F)cc1)N1CCCNCC1	1%	0%	.	-3%	1%
CC(C)(C)OC(=O)N[C@@H](Cc1ccccc1)c1nnc(S(=O)(=O)Cc2ccccc2)o1	4.5µM*	4.5µM*	4%	.	.
Oc1ccc(N2CCN(c3nnnn3-c3ccccc3)CC2)cc1	-5%	-14%	-3%	?	21µM*
